This is an account of results in paper PMC7862700, “An all-to-all approach to the identification of sequence-specific readers for epigenetic DNA modifications on cytosine”.

Test in all cases: DAPPL (digital affinity profiling via proximity ligation, sequencing); 10 mM Tris-HCl pH 7.5, 50 mM NaCl, 1 mM DTT, 4% glycerol, room temperature, 30 min; GST-TFs on glutathione beads, 16-mer random dsDNA library, 0.1% formaldehyde crosslink after washing; high values mean tight binding
In experiment [1] the target is T1, FEV (Homo sapiens, UniProt Q99581 1-238).
T1 sequence: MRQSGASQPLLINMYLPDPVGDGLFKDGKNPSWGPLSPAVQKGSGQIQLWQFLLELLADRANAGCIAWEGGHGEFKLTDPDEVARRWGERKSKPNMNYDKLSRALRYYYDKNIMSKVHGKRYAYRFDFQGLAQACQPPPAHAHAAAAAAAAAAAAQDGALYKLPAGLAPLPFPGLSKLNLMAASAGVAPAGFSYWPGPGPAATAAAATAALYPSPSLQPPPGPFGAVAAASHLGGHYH
Particulars: protein: recombinant; tags: N-terminal GST; dsDNA, one strand shown. The gist of the method: (§1)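 Each value of binding signal is a hexamer's read frequency for a factor divided by the same hexamer's frequency in the tag-only sample. Barcoded, bead-captured GST fusions of human transcription factors made in yeast were pooled with that sample and incubated with 200 nmole of a random double-stranded 16-mer DNA library in Tris/NaCl/DTT/glycerol buffer at room temperature for 30 min. Washing, 0.1% formaldehyde crosslinking, proximity ligation, PCR and Illumina NextSeq500 sequencing followed.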

Experiment [2] concerns the target ETV5 (Homo sapiens, UniProt P41161 1-510). To be noted: protein: recombinant; tags: N-terminal GST; dsDNA, one strand shown. The essentials: as §1
The target in experiment [3] is HSF1 (Homo sapiens, UniProt Q00613 1-529). Particulars: protein: recombinant; tags: N-terminal GST; chain copies: 3; dsDNA, one strand shown. The essentials:
as §1

The target of experiment [4] is T2, SPIC (Homo sapiens, UniProt Q8N5J4 1-248).
T2 sequence: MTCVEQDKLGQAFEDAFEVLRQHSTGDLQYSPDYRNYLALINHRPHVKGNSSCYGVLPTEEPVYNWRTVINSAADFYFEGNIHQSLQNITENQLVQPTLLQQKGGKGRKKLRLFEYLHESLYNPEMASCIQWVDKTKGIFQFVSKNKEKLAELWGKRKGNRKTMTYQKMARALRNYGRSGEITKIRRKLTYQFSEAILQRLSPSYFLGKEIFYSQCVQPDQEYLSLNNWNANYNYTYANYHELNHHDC
To be noted: protein: recombinant; tags: N-terminal GST; dsDNA, one strand shown. The essentials:
as §1

For experiment [5], the target named is ELF4 (Homo sapiens, UniProt Q99607 1-663). To be noted: protein: recombinant; tags: N-terminal GST; dsDNA, one strand shown. The gist of the method:
as §1

Experiment [6] deals with T3, ELK4 (Homo sapiens, UniProt P28324-2 1-405).
T3 sequence: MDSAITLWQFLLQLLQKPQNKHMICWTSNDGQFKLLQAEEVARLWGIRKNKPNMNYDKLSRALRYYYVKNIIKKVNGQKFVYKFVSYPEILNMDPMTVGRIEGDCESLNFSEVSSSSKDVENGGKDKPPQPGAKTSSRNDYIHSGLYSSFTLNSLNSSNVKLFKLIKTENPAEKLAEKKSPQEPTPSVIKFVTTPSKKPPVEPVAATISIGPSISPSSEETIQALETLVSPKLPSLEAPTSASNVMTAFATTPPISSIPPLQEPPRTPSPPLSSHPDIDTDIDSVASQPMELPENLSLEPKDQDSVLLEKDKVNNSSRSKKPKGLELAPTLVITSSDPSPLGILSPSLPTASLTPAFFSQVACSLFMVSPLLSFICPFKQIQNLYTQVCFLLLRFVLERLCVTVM
Particulars: protein: recombinant; tags: N-terminal GST; dsDNA, one strand shown. The essentials:
as §1

The target of experiment [7] is T4, ETV2 (Homo sapiens, UniProt O00321 1-342).
T4 sequence: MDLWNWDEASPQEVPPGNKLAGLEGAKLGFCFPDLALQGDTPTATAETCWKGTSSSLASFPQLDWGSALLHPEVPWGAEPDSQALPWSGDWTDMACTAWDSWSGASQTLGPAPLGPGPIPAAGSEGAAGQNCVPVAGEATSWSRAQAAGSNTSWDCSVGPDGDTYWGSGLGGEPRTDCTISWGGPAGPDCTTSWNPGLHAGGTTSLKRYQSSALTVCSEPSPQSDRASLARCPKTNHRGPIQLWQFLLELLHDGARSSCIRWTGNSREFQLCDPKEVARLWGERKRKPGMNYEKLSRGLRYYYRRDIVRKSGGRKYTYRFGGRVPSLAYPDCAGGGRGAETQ
Particulars: protein: recombinant; tags: N-terminal GST; dsDNA, one strand shown. The gist of the method: as §1

In experiment [8] the target is T5, ELF3 (Homo sapiens, UniProt P78545 1-371).
T5 sequence: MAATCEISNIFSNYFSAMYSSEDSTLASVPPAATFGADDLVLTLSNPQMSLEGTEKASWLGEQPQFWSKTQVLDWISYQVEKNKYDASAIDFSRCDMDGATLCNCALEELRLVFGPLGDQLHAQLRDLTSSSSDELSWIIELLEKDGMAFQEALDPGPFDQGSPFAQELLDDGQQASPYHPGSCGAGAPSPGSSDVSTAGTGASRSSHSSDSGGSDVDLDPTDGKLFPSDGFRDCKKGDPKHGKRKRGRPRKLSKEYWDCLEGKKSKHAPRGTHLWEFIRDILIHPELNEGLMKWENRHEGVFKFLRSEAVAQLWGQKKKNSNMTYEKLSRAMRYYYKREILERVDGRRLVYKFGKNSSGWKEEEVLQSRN
Particulars: protein: recombinant; tags: N-terminal GST; dsDNA, one strand shown. The essentials:
as §1

For experiment [9], the target named is CRX (Homo sapiens, UniProt O43186 1-299). Particulars: protein: recombinant; tags: N-terminal GST; dsDNA, one strand shown. The essentials: as §1
In experiment [10] the target is ETV1 (Homo sapiens, UniProt P50549 1-477). Particulars: protein: recombinant; tags: N-terminal GST; dsDNA, one strand shown. The gist of the method:
as §1

The target of experiment [11] is T6, ERF (Homo sapiens, UniProt P50548 1-548).
T6 sequence: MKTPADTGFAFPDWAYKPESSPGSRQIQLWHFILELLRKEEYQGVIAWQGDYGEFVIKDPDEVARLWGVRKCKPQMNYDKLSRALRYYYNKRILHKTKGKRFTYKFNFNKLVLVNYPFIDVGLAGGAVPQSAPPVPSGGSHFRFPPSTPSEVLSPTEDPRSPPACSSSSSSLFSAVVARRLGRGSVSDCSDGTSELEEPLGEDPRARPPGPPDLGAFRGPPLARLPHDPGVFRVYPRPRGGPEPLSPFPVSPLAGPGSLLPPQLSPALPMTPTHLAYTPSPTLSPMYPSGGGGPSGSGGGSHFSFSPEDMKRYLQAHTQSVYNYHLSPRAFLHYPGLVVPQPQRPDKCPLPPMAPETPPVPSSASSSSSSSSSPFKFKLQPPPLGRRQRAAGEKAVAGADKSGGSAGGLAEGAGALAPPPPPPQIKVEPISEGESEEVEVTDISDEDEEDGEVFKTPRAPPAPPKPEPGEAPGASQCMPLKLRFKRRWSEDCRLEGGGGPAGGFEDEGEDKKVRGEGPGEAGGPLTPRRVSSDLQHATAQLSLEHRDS
To be noted: protein: recombinant; tags: N-terminal GST; dsDNA, one strand shown. The essentials:
as §1

Experiment [12] addresses T7, ETV3L (Homo sapiens, UniProt Q6ZN32 1-361).
T7 sequence: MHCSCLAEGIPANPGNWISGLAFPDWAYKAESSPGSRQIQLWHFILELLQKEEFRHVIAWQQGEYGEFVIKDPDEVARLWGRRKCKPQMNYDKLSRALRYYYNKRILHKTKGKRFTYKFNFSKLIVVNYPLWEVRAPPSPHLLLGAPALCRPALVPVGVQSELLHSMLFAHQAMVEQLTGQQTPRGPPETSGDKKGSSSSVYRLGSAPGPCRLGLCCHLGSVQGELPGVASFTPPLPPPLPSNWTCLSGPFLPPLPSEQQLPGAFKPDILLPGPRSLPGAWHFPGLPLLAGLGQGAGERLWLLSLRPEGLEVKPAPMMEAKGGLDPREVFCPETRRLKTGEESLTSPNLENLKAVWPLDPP
Particulars: protein: recombinant; tags: N-terminal GST; dsDNA, one strand shown. The essentials:
as §1

Experiment [13] has as its target T8, ETS2 (Homo sapiens, UniProt P15036 1-469).
T8 sequence: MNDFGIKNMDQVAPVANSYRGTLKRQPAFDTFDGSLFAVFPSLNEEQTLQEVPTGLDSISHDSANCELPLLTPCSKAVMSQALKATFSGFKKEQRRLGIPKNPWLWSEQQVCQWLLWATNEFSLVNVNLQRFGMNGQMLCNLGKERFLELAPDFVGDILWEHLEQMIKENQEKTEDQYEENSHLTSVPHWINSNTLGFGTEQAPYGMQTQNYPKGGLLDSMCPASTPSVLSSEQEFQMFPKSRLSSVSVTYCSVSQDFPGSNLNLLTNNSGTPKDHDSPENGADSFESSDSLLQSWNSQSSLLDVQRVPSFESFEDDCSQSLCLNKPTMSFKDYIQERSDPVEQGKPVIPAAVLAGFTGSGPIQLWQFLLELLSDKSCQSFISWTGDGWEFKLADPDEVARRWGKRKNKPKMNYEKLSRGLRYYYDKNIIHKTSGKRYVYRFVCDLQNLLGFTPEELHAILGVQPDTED
Particulars: protein: recombinant; tags: N-terminal GST; dsDNA, one strand shown. The gist of the method: as §1

The target of experiment [14] is T9, SPDEF (Homo sapiens, UniProt O95238 1-335).
T9 sequence: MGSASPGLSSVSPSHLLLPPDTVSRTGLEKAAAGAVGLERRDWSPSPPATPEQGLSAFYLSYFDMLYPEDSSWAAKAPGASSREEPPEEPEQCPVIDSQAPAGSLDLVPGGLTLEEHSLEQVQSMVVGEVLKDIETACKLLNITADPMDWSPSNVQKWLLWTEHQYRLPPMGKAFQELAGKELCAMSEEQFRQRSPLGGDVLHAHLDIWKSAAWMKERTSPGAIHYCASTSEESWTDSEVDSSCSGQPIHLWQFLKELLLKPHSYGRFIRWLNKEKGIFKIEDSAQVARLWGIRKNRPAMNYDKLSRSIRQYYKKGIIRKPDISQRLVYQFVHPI
Particulars: protein: recombinant; tags: N-terminal GST; dsDNA, one strand shown. The gist of the method: as §1

Experiment [15] deals with T10, ETV7 (Homo sapiens, UniProt Q9Y603 1-341).
T10 sequence: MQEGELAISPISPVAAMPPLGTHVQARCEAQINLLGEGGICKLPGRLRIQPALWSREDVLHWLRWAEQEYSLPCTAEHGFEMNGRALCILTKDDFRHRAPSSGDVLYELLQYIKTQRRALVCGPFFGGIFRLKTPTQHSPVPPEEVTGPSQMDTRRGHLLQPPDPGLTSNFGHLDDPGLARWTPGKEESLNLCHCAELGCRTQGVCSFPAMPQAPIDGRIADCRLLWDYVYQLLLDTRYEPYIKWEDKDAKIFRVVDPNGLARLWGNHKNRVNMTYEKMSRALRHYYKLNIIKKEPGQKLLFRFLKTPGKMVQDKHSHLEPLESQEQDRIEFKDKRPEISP
Particulars: protein: recombinant; tags: N-terminal GST; dsDNA, one strand shown. The gist of the method:
as §1

Experiment [16] addresses T11, ELF5 (Homo sapiens, UniProt Q9UKW6-2 1-255).
T11 sequence: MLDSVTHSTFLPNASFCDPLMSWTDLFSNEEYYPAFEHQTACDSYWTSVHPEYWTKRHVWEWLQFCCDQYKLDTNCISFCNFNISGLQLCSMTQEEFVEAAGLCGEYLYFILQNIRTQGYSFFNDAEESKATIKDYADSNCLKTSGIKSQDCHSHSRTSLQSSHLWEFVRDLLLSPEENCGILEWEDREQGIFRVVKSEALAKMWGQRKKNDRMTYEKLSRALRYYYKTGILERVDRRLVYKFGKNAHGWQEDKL
To be noted: protein: recombinant; tags: N-terminal GST; dsDNA, one strand shown. The gist of the method: as §1

The target in experiment [17] is T12, ETV3 (Homo sapiens, UniProt P41162-2 1-143).
T12 sequence: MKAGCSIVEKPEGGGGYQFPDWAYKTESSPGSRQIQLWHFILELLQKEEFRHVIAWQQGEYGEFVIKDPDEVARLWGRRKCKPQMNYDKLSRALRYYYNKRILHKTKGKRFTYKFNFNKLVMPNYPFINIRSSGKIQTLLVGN
Particulars: protein: recombinant; tags: N-terminal GST; dsDNA, one strand shown. The gist of the method: as §1

Experiment [18] deals with ETV6 (Homo sapiens, UniProt P41212 1-452). Particulars: protein: recombinant; tags: N-terminal GST; dsDNA, one strand shown. The gist of the method: as §1
Sequence of ETV6 (P41212 whole entry): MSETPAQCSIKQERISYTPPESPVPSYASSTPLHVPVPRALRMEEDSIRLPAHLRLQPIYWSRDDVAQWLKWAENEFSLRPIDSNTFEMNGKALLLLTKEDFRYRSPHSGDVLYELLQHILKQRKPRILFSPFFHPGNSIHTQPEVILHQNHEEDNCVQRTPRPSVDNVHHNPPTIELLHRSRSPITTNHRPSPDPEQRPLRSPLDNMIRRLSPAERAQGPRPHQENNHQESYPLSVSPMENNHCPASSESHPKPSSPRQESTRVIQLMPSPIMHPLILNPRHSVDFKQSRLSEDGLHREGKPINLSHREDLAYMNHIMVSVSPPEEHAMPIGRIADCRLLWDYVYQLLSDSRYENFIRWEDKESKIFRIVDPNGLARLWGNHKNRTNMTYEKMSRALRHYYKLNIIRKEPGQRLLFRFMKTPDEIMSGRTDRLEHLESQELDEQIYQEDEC

Sequence of ELF4 (Q99607 whole entry): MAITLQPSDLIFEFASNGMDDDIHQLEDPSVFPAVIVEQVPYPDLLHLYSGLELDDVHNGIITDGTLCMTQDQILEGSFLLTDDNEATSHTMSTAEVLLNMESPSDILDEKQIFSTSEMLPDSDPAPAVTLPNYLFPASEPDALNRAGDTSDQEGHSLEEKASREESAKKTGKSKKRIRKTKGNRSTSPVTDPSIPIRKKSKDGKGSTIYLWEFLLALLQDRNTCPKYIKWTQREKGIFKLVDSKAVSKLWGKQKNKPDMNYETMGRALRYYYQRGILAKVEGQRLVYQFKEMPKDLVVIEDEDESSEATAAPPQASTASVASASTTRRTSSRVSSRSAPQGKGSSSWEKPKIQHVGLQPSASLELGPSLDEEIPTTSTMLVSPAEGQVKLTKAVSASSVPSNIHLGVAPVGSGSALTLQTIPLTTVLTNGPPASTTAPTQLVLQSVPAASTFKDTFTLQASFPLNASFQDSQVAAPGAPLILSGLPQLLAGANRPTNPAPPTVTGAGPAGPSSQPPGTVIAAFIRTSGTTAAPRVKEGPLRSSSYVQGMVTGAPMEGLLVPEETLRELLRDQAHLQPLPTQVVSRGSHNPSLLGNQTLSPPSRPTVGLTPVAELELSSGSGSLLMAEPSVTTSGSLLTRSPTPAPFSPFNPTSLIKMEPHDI
Sequence of ETV5 (P41161 whole entry): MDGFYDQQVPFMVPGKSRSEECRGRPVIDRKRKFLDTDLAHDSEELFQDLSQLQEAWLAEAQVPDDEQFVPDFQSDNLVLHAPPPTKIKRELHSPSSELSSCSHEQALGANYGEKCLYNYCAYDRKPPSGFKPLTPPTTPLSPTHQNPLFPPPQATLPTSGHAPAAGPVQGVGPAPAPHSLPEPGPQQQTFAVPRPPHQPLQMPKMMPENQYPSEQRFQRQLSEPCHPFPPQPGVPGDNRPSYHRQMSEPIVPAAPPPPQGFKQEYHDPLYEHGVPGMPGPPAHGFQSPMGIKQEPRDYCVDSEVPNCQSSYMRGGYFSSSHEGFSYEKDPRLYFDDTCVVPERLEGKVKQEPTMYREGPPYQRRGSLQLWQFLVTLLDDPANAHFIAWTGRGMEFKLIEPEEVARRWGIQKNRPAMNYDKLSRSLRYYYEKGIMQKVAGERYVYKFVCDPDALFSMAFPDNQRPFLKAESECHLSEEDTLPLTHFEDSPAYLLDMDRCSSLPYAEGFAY
Sequence of CRX (O43186 whole entry): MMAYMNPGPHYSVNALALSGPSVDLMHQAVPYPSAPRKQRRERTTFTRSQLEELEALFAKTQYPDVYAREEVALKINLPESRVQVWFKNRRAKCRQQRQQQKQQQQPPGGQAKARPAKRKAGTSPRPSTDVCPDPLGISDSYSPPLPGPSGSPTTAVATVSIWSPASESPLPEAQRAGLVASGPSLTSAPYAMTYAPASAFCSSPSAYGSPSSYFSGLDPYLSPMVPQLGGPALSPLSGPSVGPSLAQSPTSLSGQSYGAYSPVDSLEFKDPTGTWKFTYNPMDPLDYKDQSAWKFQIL
Sequence of ETV1 (P50549 whole entry): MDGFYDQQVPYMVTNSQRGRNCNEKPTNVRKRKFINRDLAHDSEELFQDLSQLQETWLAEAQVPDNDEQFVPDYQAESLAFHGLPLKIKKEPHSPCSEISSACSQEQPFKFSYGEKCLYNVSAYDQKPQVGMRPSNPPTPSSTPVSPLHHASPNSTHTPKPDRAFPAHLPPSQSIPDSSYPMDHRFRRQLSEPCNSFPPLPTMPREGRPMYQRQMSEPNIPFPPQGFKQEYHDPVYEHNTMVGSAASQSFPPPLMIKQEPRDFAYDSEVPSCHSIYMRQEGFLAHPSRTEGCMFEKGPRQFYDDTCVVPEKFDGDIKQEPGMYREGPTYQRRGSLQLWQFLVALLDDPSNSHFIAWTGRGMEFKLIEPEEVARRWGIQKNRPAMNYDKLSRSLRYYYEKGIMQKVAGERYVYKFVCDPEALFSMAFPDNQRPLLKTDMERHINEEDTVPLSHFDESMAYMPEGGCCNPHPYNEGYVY
Sequence of HSF1 (Q00613 whole entry): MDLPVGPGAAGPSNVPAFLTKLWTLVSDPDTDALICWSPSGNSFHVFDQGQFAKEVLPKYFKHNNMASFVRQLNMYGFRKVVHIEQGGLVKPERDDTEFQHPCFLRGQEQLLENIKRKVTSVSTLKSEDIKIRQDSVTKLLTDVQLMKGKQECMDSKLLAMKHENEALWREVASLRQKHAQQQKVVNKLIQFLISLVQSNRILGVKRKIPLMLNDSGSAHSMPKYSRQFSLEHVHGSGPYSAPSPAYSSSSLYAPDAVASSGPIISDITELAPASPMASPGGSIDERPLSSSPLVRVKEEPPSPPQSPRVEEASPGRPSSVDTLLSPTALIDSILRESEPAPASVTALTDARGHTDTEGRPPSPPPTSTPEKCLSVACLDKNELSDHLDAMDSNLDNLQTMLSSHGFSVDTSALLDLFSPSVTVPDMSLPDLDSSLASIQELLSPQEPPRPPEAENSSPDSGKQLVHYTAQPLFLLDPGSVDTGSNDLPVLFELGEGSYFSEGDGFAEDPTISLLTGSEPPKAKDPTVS

As to ATGATA, the binding signal in experiment [1] is 1.25 fold enrichment (6-mer frequency, TF over GST control); in experiment [2] it was 1.17 fold enrichment (6-mer frequency, TF over GST control); in experiment [3] it was 1.23 fold enrichment (6-mer frequency, TF over GST control); in experiment [4], 1.07 fold enrichment (6-mer frequency, TF over GST control); in experiment [5], 1.26 fold enrichment (6-mer frequency, TF over GST control); in experiment [6], 1.27 fold enrichment (6-mer frequency, TF over GST control). For the same sequence, the binding signal in [7] was 1.2 fold enrichment (6-mer frequency, TF over GST control); in experiment [8], 1.21 fold enrichment (6-mer frequency, TF over GST control); in [9] it was 1.39 fold enrichment (6-mer frequency, TF over GST control); in experiment [10] it was 1.17 fold enrichment (6-mer frequency, TF over GST control); in experiment [11] it was 1.21 fold enrichment (6-mer frequency, TF over GST control); in experiment [12], 1.22 fold enrichment (6-mer frequency, TF over GST control). The binding signal is 1.17 fold enrichment (6-mer frequency, TF over GST control) in experiment [13]; 1.22 fold enrichment (6-mer frequency, TF over GST control) in [14]; 1.16 fold enrichment (6-mer frequency, TF over GST control) in experiment [15]; 1.23 fold enrichment (6-mer frequency, TF over GST control) in [16]; 1.2 fold enrichment (6-mer frequency, TF over GST control) in experiment [17]; 1.18 fold enrichment (6-mer frequency, TF over GST control) in experiment [18].
